# Hits are enriched below; roughly 2.8% of the tested compounds scored in any of these assays.
# PAFAH1B3 FP inh = inhibitors of human PAFAH1B3; AID 492972; 340,000 tested, 0.28% active; recombinant PAFAH1B3, FP-rhodamine probe, fluorescence polarization; inhibition, % at 3.39 µM; Q15102;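 active = inhibition above the screen-wide average of all tested compounds plus 3 SD, cut at about 25% in these data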;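 note: 0% = enzyme with DMSO only and 100% = wells lacking PAFAH1B3 protein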
# PAFAH2 inh = inhibitors of human PAFAH2; inhibition, % at 3.39 µM; Q99487; 340,000 tested, 0.99% active; AID 492956; recombinant PAFAH2, FP-rhodamine activity probe, fluorescence polarization;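 active = inhibition above the mean over all tested compounds plus 3 SD, cut at about 30% in these data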;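 note: inhibitors block probe labeling of enzyme so polarization drops; 0% = enzyme with DMSO and 100% = wells lacking PAFAH2 protein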
# pPAFAH FP inh = pPAFAH (human) enzyme inhibition; recombinant pPAFAH, FP-rhodamine probe fluorescence polarization; inhibition, % at 3.39 µM; 330,000 tested, 1.5% active;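 active = inhibition above the mean inhibition across the screen plus 3 SD, cut at about 25% in these data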;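 note: inhibitors block binding of the rhodamine activity-based probe so polarization drops; 0% = enzyme with DMSO and 100% = wells lacking pPAFAH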
# PME-1 inh = blocks human protein phosphatase methylesterase 1. recombinant PME-1, FP-Rh probe fluorescence polarization. inhibition, % at 5.9 µM. 320,000 tested, 0.53% active. AID 2130;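 active = inhibition above the campaign mean of all compounds plus 3 SD, cut at about 26% in these data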;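 note: competitive labeling of PME-1 active site by serine hydrolase directed probe; 0% = PME-1 with DMSO and 100% = wells lacking PME-1 enzyme; inhibitors block probe labeling so polarization falls and inhibition rises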
# Target sequence (Q9Y570 whole entry, looked up): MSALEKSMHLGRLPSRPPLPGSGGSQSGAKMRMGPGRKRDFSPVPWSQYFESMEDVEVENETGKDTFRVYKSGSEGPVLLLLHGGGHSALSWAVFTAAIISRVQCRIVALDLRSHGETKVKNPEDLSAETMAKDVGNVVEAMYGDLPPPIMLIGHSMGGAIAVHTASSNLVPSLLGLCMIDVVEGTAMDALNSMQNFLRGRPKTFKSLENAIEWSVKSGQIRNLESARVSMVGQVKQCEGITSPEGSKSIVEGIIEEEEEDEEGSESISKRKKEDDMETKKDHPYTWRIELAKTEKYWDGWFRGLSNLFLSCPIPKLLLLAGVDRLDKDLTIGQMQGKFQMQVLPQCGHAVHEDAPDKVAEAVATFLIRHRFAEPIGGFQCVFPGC
# Fam108B inh = counter-screen for RBBP9 inhibitors: inhibitors of mouse Fam108B; recombinant Fam108B, FP-Rh probe fluorescence polarization; inhibition, % at 9.51 µM; 300,000 tested, 0.33% active;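 active = inhibition above the screen mean inhibition plus 3 SD, computed separately per campaign, cut at about 18% in these data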;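 note: inhibitors lower polarization as less probe binds the enzyme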
# PAFAH1B2 inh = inhibitors of human PAFAH1B2; recombinant PAFAH1B2, FP-rhodamine activity probe, fluorescence polarization; inhibition, % at 3.39 µM; 340,000 tested, 1.2% active; AID 492953;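 active = inhibition above the mean of all tested compounds plus 3 SD, cut at about 24% in these data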;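 note: 0% = enzyme with DMSO and 100% = wells lacking PAFAH1B2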
# * hit, by the source's call; nt = no result given.
SMILES,PAFAH1B3 FP inh,PAFAH2 inh,pPAFAH FP inh,PME-1 inh,Fam108B inh,PAFAH1B2 inh
Cc1ccccc1NS(=O)(=O)c1ccc(C(=O)NCC(c2ccco2)N(C)C)cc1 (stereo not drawn),-5,2,30*,4,0,2
Cc1ccc(-c2cc(C(F)F)nc(NCc3cccnc3)n2)cc1,1,-14,26*,-1,-2,2
CC(C)N1CC=C2C(C#N)=C(N)C(C#N)(C#N)[C@H](c3ccoc3)[C@H]2C1,nt,nt,29*,15,5,nt
O=C(O)c1cccc(Cn2c(Cl)c(/C=N/NC(=O)c3ccccc3)sc2=O)c1,3,0,8,2,0,4
Cc1ccccc1CS(=O)(=O)CCC(=O)N1CCN(c2ccc(N3CCOCC3)nn2)CC1,0,24,27*,-3,-1,0
Cc1c(NC(=O)C23CC4CC(CC(C)(C4)C2)C3)c(=O)n(-c2ccccc2)n1C,4,50*,3,0,0,35*
Cc1cnc(C(=O)OCC(=O)Nc2cc(S(=O)(=O)N3CCCCC3)ccc2Cl)cn1,3,-3,-5,13,2,5
CCN(c1ccccc1)S(=O)(=O)c1ccc(OC)c(NC(=O)CCc2nc3ccccc3c(=O)[nH]2)c1,7,-3,8,19,-1,2
Cc1nc(Nc2ccccc2)sc1-c1ccccc1,5,2,27*,13,1,7
CCN(CC)S(=O)(=O)c1ccc(N2CCOCC2)c(NC(=O)COc2ccccc2)c1,10,7,9,8,-2,0
O=C(NCc1cccs1)c1ccc(S(=O)(=O)N2CCCCC2)cc1,5,-5,3,4,0,4
C=CCN1C(=O)c2ccc(C(=O)N3CCN(S(=O)(=O)c4ccccc4Br)CC3)cc2C1=O,-1,6,18,-1,-2,3
COc1cccc(Nc2nc(-c3sc(C)nc3C)cs2)c1,12,8,12,5,-2,8
COc1ccc(-c2ccc(S(=O)(=O)N3CCCC3)cc2)cc1,9,-1,26*,6,8,5
O=C(CN1C(=O)NC(c2ccc(F)cc2)C1=O)Nc1ccc2c(c1)OCCO2 (stereo not drawn),1,2,2,3,nt,1
Cn1cnnc1SCc1ccc(-c2ccc(Br)cc2)o1,9,3,26*,-2,-5,4
COc1ccc(N2C(=O)CCC(C(=O)NCCCN3CCC(C)CC3)C2c2ccc(OC)c(OC)c2)cc1 (stereo not drawn),9,2,0,-14,-1,3
Cc1oc(-c2ccc3ccccc3c2)nc1CN(C)C(C)c1ccncn1 (stereo not drawn),4,4,10,29*,-3,9
O=C(c1ccccc1)N1CCC(c2nc3c(nnn3Cc3ccccc3Cl)c(=O)[nH]2)CC1,5,17,2,21,6,1
COc1ccc(NC(=O)CC2SC(N3CCOCC3)=NC2=O)cc1OC (stereo not drawn),2,-1,0,1,nt,4
CCc1cc(C(=O)O)c(NC(=O)/C=C/c2ccc(OC)cc2)s1,7,-2,17,-84,2,20
NC(=O)N=Nc1c2[nH]c3ccccc3nc-2c2ccccc12,nt,nt,12,3,-4,nt
O=C(Cn1nnc(-c2cc(C(F)(F)F)cc(C(F)(F)F)c2)n1)NNC(=S)Nc1ccc(Cl)cc1,11,3,27*,6,8,10
CC(c1ccncn1)N(C)Cc1nc(-c2ccc(C(F)(F)F)cc2)no1 (stereo not drawn),8,3,-1,-11,-1,0
O=C(COC(=O)c1cc(S(=O)(=O)N2CCCC2)ccc1O)Nc1ccccc1Br,-2,49*,2,nt,nt,2
CC(C)N(C(=O)CSc1nc2ccccc2n1Cc1ccccc1)C(C)C,0,-9,4,9,-3,1
Cc1cnc(C(=O)OCC(=O)Nc2ccc(C)c(S(=O)(=O)N3CCCCC3)c2)cn1,7,5,1,-1,-3,0
Cc1ccnc(NS(=O)(=O)c2ccc(NC(=O)Cc3cccs3)cc2)n1,9,15,34*,3,5,4

# Bioassay records from PubChem BioAssay.
